Test [1] deals with T1, Serine/threonine-protein kinase ULK2 (Homo sapiens) (UniProt Q8IYT8).
T1 sequence (whole entry): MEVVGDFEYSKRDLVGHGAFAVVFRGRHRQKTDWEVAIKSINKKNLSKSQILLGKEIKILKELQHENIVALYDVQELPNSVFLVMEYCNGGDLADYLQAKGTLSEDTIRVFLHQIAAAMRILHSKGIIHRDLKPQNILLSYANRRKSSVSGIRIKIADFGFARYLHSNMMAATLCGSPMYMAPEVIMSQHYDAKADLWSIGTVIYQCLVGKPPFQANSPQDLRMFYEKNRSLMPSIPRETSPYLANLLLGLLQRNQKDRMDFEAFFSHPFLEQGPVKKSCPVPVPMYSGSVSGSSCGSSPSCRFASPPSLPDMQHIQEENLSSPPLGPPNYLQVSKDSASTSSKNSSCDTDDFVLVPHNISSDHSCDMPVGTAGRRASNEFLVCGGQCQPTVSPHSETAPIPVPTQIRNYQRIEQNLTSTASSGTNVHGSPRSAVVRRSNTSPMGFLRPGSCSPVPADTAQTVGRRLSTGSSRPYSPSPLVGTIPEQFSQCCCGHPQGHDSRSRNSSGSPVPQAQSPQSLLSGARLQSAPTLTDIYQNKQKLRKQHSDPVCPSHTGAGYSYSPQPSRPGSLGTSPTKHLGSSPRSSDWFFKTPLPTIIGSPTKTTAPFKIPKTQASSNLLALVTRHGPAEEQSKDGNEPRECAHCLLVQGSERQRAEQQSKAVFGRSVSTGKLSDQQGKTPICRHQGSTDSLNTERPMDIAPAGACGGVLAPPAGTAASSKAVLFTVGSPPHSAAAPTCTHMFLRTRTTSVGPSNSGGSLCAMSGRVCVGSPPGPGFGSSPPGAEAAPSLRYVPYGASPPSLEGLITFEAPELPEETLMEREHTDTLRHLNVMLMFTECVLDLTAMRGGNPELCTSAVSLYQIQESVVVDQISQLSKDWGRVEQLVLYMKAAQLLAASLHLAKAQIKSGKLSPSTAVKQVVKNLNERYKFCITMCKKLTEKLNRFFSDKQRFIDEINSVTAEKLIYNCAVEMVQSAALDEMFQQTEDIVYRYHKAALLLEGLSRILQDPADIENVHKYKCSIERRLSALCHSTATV
The settings on record: at 1 µM.

The target in test [2] is T1, Serine/threonine-protein kinase ULK2 (Homo sapiens). The note with it: at 10 µM.
Test [3] addresses T2, Serine/threonine-protein kinase ULK3 (Homo sapiens) (UniProt Q6PHR2).
T2 sequence (whole entry): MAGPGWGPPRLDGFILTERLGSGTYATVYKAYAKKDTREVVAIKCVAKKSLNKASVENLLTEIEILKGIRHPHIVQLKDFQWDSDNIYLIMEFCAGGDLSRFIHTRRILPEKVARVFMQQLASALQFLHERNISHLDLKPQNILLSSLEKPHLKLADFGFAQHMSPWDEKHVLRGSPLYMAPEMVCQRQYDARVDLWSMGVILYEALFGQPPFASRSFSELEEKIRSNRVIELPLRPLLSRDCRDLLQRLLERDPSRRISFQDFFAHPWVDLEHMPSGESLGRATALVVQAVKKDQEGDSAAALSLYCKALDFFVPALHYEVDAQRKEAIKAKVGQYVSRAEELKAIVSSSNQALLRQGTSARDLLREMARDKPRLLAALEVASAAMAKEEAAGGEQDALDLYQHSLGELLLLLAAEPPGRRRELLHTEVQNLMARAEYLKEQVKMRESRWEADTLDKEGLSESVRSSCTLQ
The settings on record: at 1 µM.

Test [4] addresses T2, Serine/threonine-protein kinase ULK3 (Homo sapiens). The note with it: at 10 µM.
Test [5] has as its target Serine/threonine-protein kinase VRK2 (Homo sapiens) (UniProt Q86Y07). The settings on record: at 1 µM.
Test [6] shares this target. The note with it: at 10 µM.
Test [7] has as its target Serine/threonine-protein kinase WNK2 (Homo sapiens) (UniProt Q9Y3S1). The note with it: at 1 µM.
Test [8] shares this target. The note with it: at 10 µM.
Test [9] deals with Serine/threonine-protein kinase WNK3 (Homo sapiens) (UniProt Q9BYP7). The note with it: at 1 µM.
Serine/threonine-protein kinase WNK3 (Homo sapiens), sequence (Q9BYP7 whole entry): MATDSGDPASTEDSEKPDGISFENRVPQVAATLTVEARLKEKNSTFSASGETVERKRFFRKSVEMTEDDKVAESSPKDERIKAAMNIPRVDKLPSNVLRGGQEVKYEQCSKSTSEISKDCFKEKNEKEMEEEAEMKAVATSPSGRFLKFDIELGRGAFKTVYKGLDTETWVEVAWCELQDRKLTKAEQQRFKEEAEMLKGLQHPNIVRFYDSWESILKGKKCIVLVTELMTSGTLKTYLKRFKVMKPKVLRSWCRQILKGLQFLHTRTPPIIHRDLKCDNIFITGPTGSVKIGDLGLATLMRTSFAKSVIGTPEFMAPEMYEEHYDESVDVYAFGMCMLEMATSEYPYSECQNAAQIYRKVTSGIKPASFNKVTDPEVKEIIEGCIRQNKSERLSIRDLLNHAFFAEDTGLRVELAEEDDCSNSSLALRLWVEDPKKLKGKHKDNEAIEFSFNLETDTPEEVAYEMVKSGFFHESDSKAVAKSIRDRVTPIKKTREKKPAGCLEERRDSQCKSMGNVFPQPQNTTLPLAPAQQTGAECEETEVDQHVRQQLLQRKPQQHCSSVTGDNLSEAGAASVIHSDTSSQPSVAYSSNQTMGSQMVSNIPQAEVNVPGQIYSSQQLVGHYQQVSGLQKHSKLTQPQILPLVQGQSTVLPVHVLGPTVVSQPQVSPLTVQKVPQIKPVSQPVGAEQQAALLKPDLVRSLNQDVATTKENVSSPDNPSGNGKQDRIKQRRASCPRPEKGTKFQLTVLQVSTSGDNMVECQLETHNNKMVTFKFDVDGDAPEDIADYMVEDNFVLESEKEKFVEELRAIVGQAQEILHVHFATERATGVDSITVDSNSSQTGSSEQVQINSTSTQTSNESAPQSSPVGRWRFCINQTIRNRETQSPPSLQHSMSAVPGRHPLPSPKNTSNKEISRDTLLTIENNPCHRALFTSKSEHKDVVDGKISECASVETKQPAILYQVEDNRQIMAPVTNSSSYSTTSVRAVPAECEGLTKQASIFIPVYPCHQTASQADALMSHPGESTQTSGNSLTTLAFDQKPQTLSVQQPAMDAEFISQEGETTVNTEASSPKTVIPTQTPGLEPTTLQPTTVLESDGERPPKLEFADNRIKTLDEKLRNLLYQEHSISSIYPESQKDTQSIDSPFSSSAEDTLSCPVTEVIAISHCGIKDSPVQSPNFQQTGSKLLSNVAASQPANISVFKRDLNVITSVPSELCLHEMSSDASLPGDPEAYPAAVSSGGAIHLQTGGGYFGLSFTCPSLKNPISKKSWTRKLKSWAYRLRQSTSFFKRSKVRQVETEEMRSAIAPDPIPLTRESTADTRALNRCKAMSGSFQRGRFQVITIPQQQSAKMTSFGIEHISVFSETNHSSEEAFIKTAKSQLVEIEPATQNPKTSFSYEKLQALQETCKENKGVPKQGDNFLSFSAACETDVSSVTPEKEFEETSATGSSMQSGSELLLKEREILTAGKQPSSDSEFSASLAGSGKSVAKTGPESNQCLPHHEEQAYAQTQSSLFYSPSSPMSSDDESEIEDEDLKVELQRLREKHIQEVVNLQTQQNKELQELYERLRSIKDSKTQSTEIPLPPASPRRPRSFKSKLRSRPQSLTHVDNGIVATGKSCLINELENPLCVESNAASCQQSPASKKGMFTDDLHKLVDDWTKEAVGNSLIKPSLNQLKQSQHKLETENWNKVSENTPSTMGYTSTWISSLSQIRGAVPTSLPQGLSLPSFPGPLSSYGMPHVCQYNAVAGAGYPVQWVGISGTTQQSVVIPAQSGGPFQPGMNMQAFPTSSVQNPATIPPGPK
The target is the same in test [10]. The settings on record: at 10 µM.

We go through 18 compounds from ChEMBL document CHEMBL2218924, “A broad activity screen in support of a chemogenomic map for kinase signalling research and drug discovery” (Biochem J, 2013).

Serine/threonine-protein kinase VRK2 (Homo sapiens), sequence (Q86Y07 whole entry): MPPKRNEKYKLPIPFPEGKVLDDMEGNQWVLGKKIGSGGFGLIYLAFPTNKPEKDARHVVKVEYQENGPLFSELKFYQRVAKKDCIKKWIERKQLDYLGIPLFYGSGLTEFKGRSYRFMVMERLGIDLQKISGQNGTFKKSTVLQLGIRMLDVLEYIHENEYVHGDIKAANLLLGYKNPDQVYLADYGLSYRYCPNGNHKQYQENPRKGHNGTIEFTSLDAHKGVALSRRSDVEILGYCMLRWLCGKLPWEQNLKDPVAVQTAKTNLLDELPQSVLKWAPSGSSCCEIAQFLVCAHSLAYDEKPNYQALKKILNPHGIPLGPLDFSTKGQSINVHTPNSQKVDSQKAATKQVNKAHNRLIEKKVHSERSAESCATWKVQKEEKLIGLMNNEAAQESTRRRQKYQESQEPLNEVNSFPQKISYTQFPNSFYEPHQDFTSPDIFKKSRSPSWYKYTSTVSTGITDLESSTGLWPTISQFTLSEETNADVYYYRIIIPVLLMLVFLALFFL
Serine/threonine-protein kinase WNK2 (Homo sapiens), sequence (Q9Y3S1 whole entry): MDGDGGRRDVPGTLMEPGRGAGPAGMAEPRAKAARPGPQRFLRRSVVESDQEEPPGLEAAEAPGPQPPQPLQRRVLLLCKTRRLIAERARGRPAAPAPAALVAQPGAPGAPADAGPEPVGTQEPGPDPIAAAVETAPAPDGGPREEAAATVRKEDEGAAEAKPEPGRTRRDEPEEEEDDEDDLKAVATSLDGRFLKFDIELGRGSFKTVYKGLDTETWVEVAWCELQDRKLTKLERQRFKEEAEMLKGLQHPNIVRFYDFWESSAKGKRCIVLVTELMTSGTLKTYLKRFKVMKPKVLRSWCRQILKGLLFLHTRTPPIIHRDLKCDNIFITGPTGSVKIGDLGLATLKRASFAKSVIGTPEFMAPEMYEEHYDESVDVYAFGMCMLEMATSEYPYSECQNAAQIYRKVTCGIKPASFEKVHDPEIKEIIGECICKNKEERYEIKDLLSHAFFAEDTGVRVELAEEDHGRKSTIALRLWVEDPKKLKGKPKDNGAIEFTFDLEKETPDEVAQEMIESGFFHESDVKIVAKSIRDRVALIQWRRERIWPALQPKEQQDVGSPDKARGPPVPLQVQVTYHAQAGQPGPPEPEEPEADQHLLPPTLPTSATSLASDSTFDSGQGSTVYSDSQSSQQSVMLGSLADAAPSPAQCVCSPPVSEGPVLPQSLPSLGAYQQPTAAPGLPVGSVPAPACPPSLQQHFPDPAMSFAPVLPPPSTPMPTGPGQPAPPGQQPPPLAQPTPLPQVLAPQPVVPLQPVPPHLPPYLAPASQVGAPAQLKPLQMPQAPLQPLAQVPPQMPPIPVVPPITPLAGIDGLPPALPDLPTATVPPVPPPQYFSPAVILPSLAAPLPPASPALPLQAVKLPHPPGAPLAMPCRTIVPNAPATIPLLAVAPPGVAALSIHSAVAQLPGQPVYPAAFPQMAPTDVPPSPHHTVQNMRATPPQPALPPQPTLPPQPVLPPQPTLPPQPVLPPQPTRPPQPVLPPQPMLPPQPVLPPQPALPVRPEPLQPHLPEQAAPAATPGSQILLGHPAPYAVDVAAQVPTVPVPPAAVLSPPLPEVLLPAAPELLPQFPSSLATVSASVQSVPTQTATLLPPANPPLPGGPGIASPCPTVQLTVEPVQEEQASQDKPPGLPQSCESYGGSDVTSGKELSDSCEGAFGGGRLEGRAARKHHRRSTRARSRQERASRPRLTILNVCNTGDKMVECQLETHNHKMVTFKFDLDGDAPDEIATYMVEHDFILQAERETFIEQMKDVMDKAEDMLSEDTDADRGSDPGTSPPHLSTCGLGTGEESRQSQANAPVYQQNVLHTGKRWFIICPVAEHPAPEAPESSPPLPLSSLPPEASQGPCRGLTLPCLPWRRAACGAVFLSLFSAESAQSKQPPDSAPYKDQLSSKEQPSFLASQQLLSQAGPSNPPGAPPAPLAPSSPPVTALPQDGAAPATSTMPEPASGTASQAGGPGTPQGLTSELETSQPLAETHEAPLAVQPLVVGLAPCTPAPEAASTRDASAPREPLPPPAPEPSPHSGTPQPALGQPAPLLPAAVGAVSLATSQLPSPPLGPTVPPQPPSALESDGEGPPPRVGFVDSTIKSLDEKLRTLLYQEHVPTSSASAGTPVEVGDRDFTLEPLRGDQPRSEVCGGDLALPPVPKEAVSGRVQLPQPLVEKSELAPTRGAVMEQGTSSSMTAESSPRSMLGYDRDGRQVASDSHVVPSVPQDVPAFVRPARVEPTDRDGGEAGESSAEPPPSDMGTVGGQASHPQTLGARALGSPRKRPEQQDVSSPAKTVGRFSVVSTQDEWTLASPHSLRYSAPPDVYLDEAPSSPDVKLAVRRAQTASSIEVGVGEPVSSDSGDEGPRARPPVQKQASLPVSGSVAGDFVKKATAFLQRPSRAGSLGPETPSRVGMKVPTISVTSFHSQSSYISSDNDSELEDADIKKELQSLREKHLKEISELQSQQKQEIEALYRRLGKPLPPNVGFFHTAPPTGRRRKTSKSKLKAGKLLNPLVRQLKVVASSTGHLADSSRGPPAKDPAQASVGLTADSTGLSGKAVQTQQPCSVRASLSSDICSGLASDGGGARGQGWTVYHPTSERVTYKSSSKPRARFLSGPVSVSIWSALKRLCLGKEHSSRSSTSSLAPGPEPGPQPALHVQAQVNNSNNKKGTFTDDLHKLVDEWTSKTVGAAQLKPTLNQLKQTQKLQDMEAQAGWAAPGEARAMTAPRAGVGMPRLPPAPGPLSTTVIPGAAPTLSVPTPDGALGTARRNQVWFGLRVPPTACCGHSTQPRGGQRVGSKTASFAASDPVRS

By residual activity is commonly meant the signal under treatment as a percentage of the control signal. As to `CC(C)[C@H](CO)Nc1nc(Nc2cccc(Cl)c2)c2ncn(C(C)C)c2n1`, the residual activity was 83% in test [1]; 39% in test [2]; 39% in [3]; 7% in test [4]; 85% (inactive) in test [5]; 30% in test [6]. The residual activity was 91% (inactive) in test [7], 46% in test [8], 82% (inactive) in [9] and 51% in [10].

With `COc1ccc2c(c1)/C(=C/c1cnc[nH]1)C(=O)N2`, the residual activity was found to be 81% in test [1]; 23% in [2]; 80% in [3]; 23% in test [4]; 66% in test [6]; 96% in [10].

As to `O=C1NC(=O)c2c1c1c3ccccc3n3c1c1c2c2ccccc2n1C1CCC3O1`, the residual activity in [3] is 58%; in test [4], 58%; in test [7], 100% (inactive); in [8] it was 99%; in test [9] it was 94% (inactive); in test [10], 90%.

Regarding `COc1cc(OC)c(/C=C2\C(=O)Nc3ccccc32)c(OC)c1`, the residual activity in test [2] was 99%; in [3], 95%; in test [4] it was 95%; in test [5], 83% (inactive); in [6], 32%; in test [7], 89% (inactive). The residual activity in test [8] is 78%; in [9] it was 93% (inactive); in test [10], 83%.

Consider `CC(C)(C)c1cc(C=C(C#N)C#N)cc(Br)c1O`, for which the residual activity is 113% in test [1]; 112% in test [2]; 110% in test [3]; 99% in test [4]; 101% (inactive) in [5]; 105% in test [6]. Also, the residual activity in test [7] is 114% (inactive); in test [8] it was 114%; in test [9], 111% (inactive); in test [10], 105%.

With `CN[C@@H]1C[C@H]2O[C@@](C)([C@@H]1OC)n1c3ccccc3c3c4c(c5c6ccccc6n2c5c31)C(=O)NC4`, the residual activity is 2% in test [1]; 0% in test [2]; 108% (inactive) in test [5]; 90% in test [6]; 92% (inactive) in [7]; 30% in test [8]. For the same compound, the residual activity in test [9] was 88% (inactive).

Consider `N/C(=N\[N+](=O)[O-])N/N=C\c1ccc(-c2cccc([N+](=O)[O-])c2)o1`, for which the residual activity in test [3] is 92%; in test [4], 88%.

Turning to `O=c1[nH]c2ccccc2n1C1CCN(Cc2ccc(-c3nc4cc5[nH]cnc5cc4nc3-c3ccccc3)cc2)CC1`, the residual activity is 108% in [1]; 106% in [2]; 100% in [3]; 95% in test [4]; 109% (inactive) in test [5]; 93% in test [6]. The residual activity in test [7] was 117% (inactive); in test [8], 83%; in [9] it was 116% (inactive); in test [10], 85%.

In the case of `O=C1Nc2ccc3ncsc3c2/C1=C/c1c[nH]cn1`, the residual activity was 37% in test [1]; 6% in test [2]; 42% in test [3]; 7% in test [4]; 75% (inactive) in test [5]; 26% in test [6]. Moreover, the residual activity in test [7] was 89% (inactive); in test [8] it was 57%; in test [9], 84% (inactive); in test [10], 67%.

With `O=C1c2ccccc2-c2nc3nnnn3nc21`, the residual activity is 110% in test [1]; 103% in test [2]; 116% (inactive) in test [5]; 102% in test [6]; 115% (inactive) in test [9]; 103% in [10].

Regarding `C[S+]([O-])c1ccc(-c2nc(-c3ccc(F)cc3)c(-c3ccncc3)[nH]2)cc1` (centres undefined), the residual activity in [1] is 120%; in test [2], 101%; in [3], 104%; in test [4], 104%; in [5], 114% (inactive); in [6], 96%. Further, the residual activity in test [7] was 117% (inactive); in test [8] it was 101%; in [9], 110% (inactive); in test [10] it was 100%.

In the case of `COc1ccc2c(c[n+](C)c3c4cc5c(cc4ccc23)OCO5)c1OC`, the residual activity in test [2] is 94%; in [4], 96%; in test [5] it was 110% (inactive); in test [6] it was 91%; in test [8] it was 76%; in test [10], 84%.

Take `c1cc(-c2cnn3cc(-c4ccc(OCCN5CCCCC5)cc4)cnc23)ccn1`: the residual activity is 50% in test [1]; 17% in [2]; 84% in [3]; 48% in test [4]; 119% (inactive) in test [5].

For `O=[N+]([O-])/C=C/c1ccc2c(c1)OCO2`, the residual activity in test [1] was 102%; in test [2] it was 92%; in test [3], 111%; in test [4] it was 91%; in test [5] it was 101% (inactive); in test [6], 91%. The residual activity in test [7] is 109% (inactive); in [8], 88%; in test [9] it was 88% (inactive); in test [10], 94%.

Turning to `COC(=O)[C@@]1(O)C[C@H]2O[C@]1(C)n1c3ccccc3c3c4c(c5c6ccccc6n2c5c31)C(=O)NC4`, the residual activity in test [1] was 7%; in [2], 0%; in [3] it was 0%; in [4] it was 1%; in test [5] it was 100% (inactive); in test [6], 101%. The residual activity is 63% (inactive) in [7], 12% in test [8], 70% (inactive) in test [9] and 8% in test [10].

For `CCn1cnc2c(Nc3cccc(Cl)c3)nc(N[C@@H]3CCCC[C@@H]3N)nc21`, the residual activity was 54% in test [1]; 15% in [2]; 40% in test [3]; 8% in test [4]; 94% (inactive) in test [5]; 48% in test [6]. For the same compound, the residual activity in [7] is 88% (inactive); in test [8] it was 45%; in test [9] it was 87% (inactive); in [10], 56%.

On to `COc1cc2ncnc(Nc3ccc(OCc4ccccc4)cc3)c2cc1OC`, for which the residual activity in test [1] is 102%; in [2], 93%; in [3] it was 104%; in test [4] it was 69%; in test [5], 112% (inactive); in test [6], 97%. Also, the residual activity in test [7] is 93% (inactive); in test [8], 55%; in test [9], 95% (inactive); in [10], 64%.

On to `CCc1nc(-c2ccc(OC)cc2)[nH]c1-c1ccncc1`, for which the residual activity was 115% in [1]; 105% in test [2]; 113% (inactive) in test [5]; 101% in test [6]; 112% (inactive) in [7]; 100% in test [8]. In addition, in [10], the residual activity is 108%.
